Inconclusive results are not listed. Where a call stands in place of a potency, no number is given. Activity calls are given as the source filed them. Calls follow the shape of the dose curve; as a rule, active = well fitted inhibition curve with a large enough effect; inconclusive = small, poorly fitted or top-dose-only effect, or effect the other way; inactive = flat fitted curve, though single readings scatter.

These results are taken from PubChem BioAssay AID1570 (National Center for Advancing Translational Sciences (NCATS), 2009).

The target of this experiment is Thyroid hormone receptor beta (Homo sapiens) (UniProt P10828). Nature of the experiment: Concentration Response Confirmation Assay for Inhibitors of the Interaction of Thyroid Hormone Receptor and Steroid Receptor Coregulator 2, Fluorescein Fluoroprobe. From the text:
NIH Molecular Libraries Probe Production Network [MLPCN] NIH Chemical Genomics Center [NCGC] MLPCN Grant: DK058080 Assay Provider: R. Kip Guy, St. Jude Children's Research Hospital NCGC Assay Overview: Thyroid receptor (TR) regulates many homeostatic processes including basal metabolism, cardiovascular function, body weight, and lipid trafficking. TR modulators are potential therapeutics for obesity and hyperlipidemias but current thyroid analogs have undesirable side effects, particularly cardiac stimulation. To identify inhibitors that specifically prevent the interaction of TR with the steroid receptor coregulator 2 (SRC2), a fluorescence polarization assay was screened (Arnold et al., 2006). […] Small molecule inhibitors that block the interaction of TR and SRC2 are detected by a decrease in fluorescence polarization. […]
NCGC Assay Protocol Summary: Five uL/well 0.6 uM TRbeta and 20 nM SRC2 Fluorescein in protein buffer (20mM Tris hydrochloride, 100mM NaCl, 10% glycerol, 1mM EDTA, 0.01% NP-40, 1mM DTT, 1uM T3 and 5% DMSO) was dispensed into black solid 1536-well plates (Grenier) using a solenoid-based dispenser. […] The plates were read by an Envision (Perkin Elmer) to detect fluorescence polarization of SRC2 Fluorescein (480 nm excitation and 535 nm emission). […]

Thyroid hormone receptor beta (Homo sapiens), sequence (P10828 whole entry, looked up): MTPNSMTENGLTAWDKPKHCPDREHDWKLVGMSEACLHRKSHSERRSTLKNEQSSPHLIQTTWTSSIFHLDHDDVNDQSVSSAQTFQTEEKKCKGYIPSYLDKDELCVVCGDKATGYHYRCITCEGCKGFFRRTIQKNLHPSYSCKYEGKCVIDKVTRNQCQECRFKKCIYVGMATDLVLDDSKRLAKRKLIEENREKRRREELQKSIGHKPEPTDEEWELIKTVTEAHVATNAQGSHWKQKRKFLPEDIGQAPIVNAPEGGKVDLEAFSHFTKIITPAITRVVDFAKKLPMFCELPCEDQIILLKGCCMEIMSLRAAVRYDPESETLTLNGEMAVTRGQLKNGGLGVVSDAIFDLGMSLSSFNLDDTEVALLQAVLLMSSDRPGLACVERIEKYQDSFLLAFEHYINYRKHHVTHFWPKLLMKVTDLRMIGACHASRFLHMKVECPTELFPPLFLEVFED

For `CCn1nc(-c2cccs2)nc2c(=O)n(C)c(=O)nc1-2`, the Potency entry was “inactive”.

For `COP(=S)(OC)Oc1ccc([N+](=O)[O-])cc1`, the Potency was 14.1 µM (active).
